In PubChem BioAssay (Tox21):
Inconclusive results are not listed. The source made the active and inactive calls. Unless noted, calls come from the whole dose curve; as a rule, active = well fitted curve in the direction sought with a large enough effect in the repeat runs; inconclusive = weak or mixed curves; inactive = flat fitted curve, though single readings scatter.

What was measured:
[1] = qHTS assay to test for compound auto fluorescence at 535 nm (green) in HEK293 cells (AID 720680)
[2] = qHTS assay to test for compound auto fluorescence at 460 nm (blue) in HEK293 cell free culture (AID 720681)
Outline: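 Test compounds were pinned into cell-free culture medium (DMEM with 10% FBS) and fluorescence was read directly at Ex/Em 405/460 nm. Signals were expressed as fluorescence equivalents of triamterene, with DMSO vehicle as control.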

[3] = qHTS assay to test for compound auto fluorescence at 535 nm (green) in HEK293 cell free culture (AID 720682)
Outline: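 DMEM + 10% FBS, cell-free; cpd or DMSO pinned in; Ex485/Em535 read; output as fluorescein-equivalent signal.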

[4] = qHTS assay to test for compound auto fluorescence at 590 nm (red) in HEK293 cell free culture (AID 720683)
Outline: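 Tox21 10K library compounds were pinned into cell-free DMEM with 10% FBS and fluorescence was read at excitation 540 nm. Activity is expressed as Rose Bengal sodium equivalency.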

[5] = qHTS assay to test for compound auto fluorescence at 590 nm (red) in HepG2 cell free culture (AID 720684)
Outline: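 Red fluorescence (540 nm excitation, 590 nm emission) was measured after compound transfer into cell-free MEM supplemented with 10% FBS. Values are equivalencies against Rose Bengal sodium.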

[6] = qHTS assay to test for compound auto fluorescence at 535 nm (green) in HepG2 cell free culture (AID 720686)
[7] = qHTS assay to test for compound auto fluorescence at 460 nm (blue) in HepG2 cells (AID 720687)
Outline: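 Cells (2,000/well in MEM with 10% FBS) attached overnight at 37 C, then were exposed to compound or DMSO for 1 hr at 37 C, 5% CO2. Fluorescence read at Ex/Em 405/460 nm, expressed as triamterene-equivalent signal.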

[8] = biological target: Glucocorticoid receptor (Homo sapiens) (UniProt P04150); assay: qHTS assay to identify small molecule antagonists of the glucocorticoid receptor (GR) signaling pathway (AID 720692; active = well fitted inhibition curve with a large enough effect in the signal ratio in the repeat runs, not every such curve was filed as active; the % refers to the signal ratio)
Glucocorticoid receptor (Homo sapiens), sequence (P04150 whole entry, looked up): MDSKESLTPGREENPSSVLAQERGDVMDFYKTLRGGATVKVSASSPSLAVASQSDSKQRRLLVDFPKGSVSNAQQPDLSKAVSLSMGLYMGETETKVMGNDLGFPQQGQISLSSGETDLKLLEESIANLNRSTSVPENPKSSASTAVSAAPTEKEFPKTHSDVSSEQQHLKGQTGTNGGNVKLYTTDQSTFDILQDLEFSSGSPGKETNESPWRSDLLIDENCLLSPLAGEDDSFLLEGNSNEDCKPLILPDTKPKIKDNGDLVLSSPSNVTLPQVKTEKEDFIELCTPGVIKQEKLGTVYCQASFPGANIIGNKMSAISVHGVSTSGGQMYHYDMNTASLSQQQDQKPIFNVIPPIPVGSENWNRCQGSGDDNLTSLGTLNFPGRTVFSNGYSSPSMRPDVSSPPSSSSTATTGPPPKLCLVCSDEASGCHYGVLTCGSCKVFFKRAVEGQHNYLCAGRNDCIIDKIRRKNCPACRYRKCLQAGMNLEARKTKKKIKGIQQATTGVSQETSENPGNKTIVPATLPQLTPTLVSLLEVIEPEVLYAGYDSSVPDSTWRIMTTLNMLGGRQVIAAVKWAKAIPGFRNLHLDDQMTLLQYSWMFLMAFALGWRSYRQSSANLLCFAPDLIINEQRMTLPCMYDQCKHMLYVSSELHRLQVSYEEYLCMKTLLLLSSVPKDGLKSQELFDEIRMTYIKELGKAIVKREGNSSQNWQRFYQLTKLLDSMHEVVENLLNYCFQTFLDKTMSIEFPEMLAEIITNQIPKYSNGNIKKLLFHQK
Outline: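 HeLa GR-bla cells; cmpd + dex 5 nM final, 18 h 37 C; LiveBLAzer B/G FRET substrate 2 h RT; fluorescence intensity read. Antagonist mode, qHTS.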

[9] = qHTS assay to test for compound auto fluorescence at 460 nm (blue) in HepG2 cell free culture (AID 720685)
Outline: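 Compound (23 nL) or DMSO pinned into cell-free MEM with 10% FBS; blue fluorescence read at 405/460 nm excitation/emission, expressed as auto-fluorescence equivalency to triamterene.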

[10] = biological target: Glucocorticoid receptor (Homo sapiens) (UniProt P04150); assay: qHTS assay to identify small molecule agonists of the glucocorticoid receptor (GR) signaling pathway (AID 720691; active = well fitted activation curve with a large enough effect in the signal ratio in the repeat runs, not every such curve was filed as active; the % refers to the signal ratio)
Outline: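 Fluorescence intensity from LiveBLAzer B/G FRET substrate (2 h, room temperature) reports beta-lactamase expression driven by the glucocorticoid response element in GR-bla HeLa cells after 18 h compound exposure at 37 C.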

Measured: Potency

C=C(C)[C@H]1CC=C(C)C(=O)C1
not listed: [9] | [10]
inactive: all other assays above

C=CCc1ccc(OC)c(OC)c1
not listed: [10]
inactive: all other assays above

CN(C)CCOC(=O)COc1ccc(Cl)cc1
not listed: [9]
inactive: all other assays above

CC(C)(Oc1ccc(CCNC(=O)c2ccc(Cl)cc2)cc1)C(=O)O
not listed: [9] | [10]
inactive: all other assays above

CCCCCC(=O)O
not listed: [8] | [9] | [10]
inactive: all other assays above

O=C(O)Cn1c(=O)n(Cc2ccc(Br)cc2F)c(=O)c2ccc(Cl)cc21
not listed: [8] | [9] | [10]
inactive: all other assays above

CC(C)OC(=O)COc1ccc(Cl)cc1Cl
not listed: [9]
inactive: all other assays above

CCOC(=O)n1ccn(C)c1=S
not listed: [9]
inactive: all other assays above

O=C1c2ccccc2CCc2ccccc21
not listed: [8] | [9] | [10]
inactive: all other assays above

CCCCCCCCCCO
not listed: [10]
inactive: all other assays above

Nc1ccc(Cl)c(N)c1
not listed: [5] | [8] | [10]
inactive: all other assays above

CCNc1ccccc1
not listed: [8] | [9] | [10]
inactive: all other assays above

CN/C(=C\[N+](=O)[O-])NCCSCc1csc(CN(C)C)n1
not listed: [9] | [10]
inactive: all other assays above

CC(C)c1cccc(C(C)C)c1
not listed: [9]
inactive: all other assays above

COc1ccccc1OCC(O)CO (stereo not given)
not listed: [8] | [9] | [10]
inactive: all other assays above

COC(=O)CCCC(=O)OC
not listed: [9]
inactive: all other assays above

O=C1CCCC1
not listed: [10]
inactive: all other assays above

COc1ccc(C)cc1N
not listed: [9]
inactive: all other assays above

CNC(=O)Oc1ccc2c(c1)[C@]1(C)CCN(C)[C@@H]1N2C
not listed: [8] | [9]
inactive: all other assays above

CC1(C)CC(N)CC(C)(CN)C1 (stereo not given)
not listed: [9] | [10]
inactive: all other assays above

CCNC(=S)NCC
not listed: [5] | [8] | [10]
inactive: all other assays above

O=c1[nH]cnc2[nH]ncc12
not listed: [5]
inactive: all other assays above

O=C(O)c1cc2ccccc2cc1O
not listed: [5] | [10]
inactive: all other assays above

Nc1nc(N)nc(-c2ccccc2)n1
not listed: [5]
inactive: all other assays above

CN(C)c1ccc(Cc2ccc(N(C)C)cc2)cc1
not listed: [5] | [10]
inactive: all other assays above

CCO[Si](CCCN)(OCC)OCC
not listed: [5]
inactive: all other assays above

CCOCCOCCOCCO
inactive: [1] | [2] | [3] | [4] | [6] | [7]

CSc1ccc(Cl)cc1
not listed: [5] | [10]
inactive: all other assays above

CC(C)CCCCCCCOC(=O)CCCCC(=O)OCCCCCCCC(C)C
not listed: [5]
inactive: all other assays above

CC(=O)OCc1ccccc1
not listed: [5]
inactive: all other assays above

CCCCCCCCCCN
not listed: [5] | [10]
inactive: all other assays above

OCc1ccccc1
not listed: [5]
inactive: all other assays above

CCCCCCO
not listed: [5] | [9] | [10]
inactive: all other assays above

CC(O)CC(C)(C)O (stereo not given)
not listed: [5] | [9]
inactive: all other assays above

CCOC(=O)c1ccc(N)cc1
not listed: [5]
inactive: all other assays above

C=C(C)CNCC
not listed: [5]
inactive: all other assays above

N#Cc1ccccc1
not listed: [5] | [9]
inactive: all other assays above

NCCCCCCN
not listed: [5] | [8] | [10]
inactive: all other assays above

CC(C)CC(C)O (stereo not given)
inactive: [1] | [2] | [3] | [4] | [6] | [7]

CCCCCCC=O
not listed: [5] | [9]
inactive: all other assays above

CC(C)(C#N)c1cc(Cn2cncn2)cc(C(C)(C)C#N)c1
not listed: [5] | [10]
inactive: all other assays above

CC(CCO)CC(C)(C)C (stereo not given)
not listed: [5] | [9]
inactive: all other assays above

CC(C)=CCl
not listed: [5] | [10]
inactive: all other assays above

CC(=O)CC(C)(C)O
not listed: [5] | [10]
inactive: all other assays above

CC(C)(C)c1cc(Cc2cc(C(C)(C)C)c(O)c(C(C)(C)C)c2)cc(C(C)(C)C)c1O
not listed: [5]
inactive: all other assays above

C=CC(=O)OCCC(=O)O
inactive: [1] | [2] | [3] | [4] | [6] | [7]

CC(=O)c1ccc(O)cc1
not listed: [5] | [9]
inactive: all other assays above

OCc1cccc(Oc2ccccc2)c1
inactive: [1] | [2] | [3] | [4] | [6] | [7]

NCCN1CCNCC1
inactive: [1] | [2] | [3] | [4] | [6] | [7]

CC(=O)OC1CC(C)OC(C)O1 (stereo not given)
not listed: [5] | [9] | [10]
inactive: all other assays above

O=S(=O)(O)c1ccc(N=Nc2c(O)ccc3cc(S(=O)(=O)O)ccc23)cc1
not listed: [5] | [10]
inactive: all other assays above

NCCNCCN
inactive: [1] | [2] | [3] | [4] | [6] | [7]

COCCCN
not listed: [5]
inactive: all other assays above

C[Si]1(C)O[Si](C)(C)O[Si](C)(C)O[Si](C)(C)O1
inactive: [1] | [2] | [3] | [4] | [6] | [7]

CCCCOC(=O)c1ccc(N)cc1
not listed: [5] | [10]
inactive: all other assays above

CCO[Si](CCC#N)(OCC)OCC
not listed: [5] | [10]
inactive: all other assays above

CC1(C)S[C@@H]2[C@H](NC(=O)COc3ccccc3)C(=O)N2[C@H]1C(=O)O
not listed: [5] | [8] | [10]
inactive: all other assays above

CN(C)c1ccc(O)c2c1C[C@H]1C[C@H]3[C@H](N(C)C)C(=O)C(C(N)=O)=C(O)[C@@]3(O)C(=O)C1=C2O
not listed: [5] | [10]
inactive: all other assays above

Cc1ccc([N+](=O)[O-])cc1S(=O)(=O)O
not listed: [5] | [9] | [10]
inactive: all other assays above
